Each structure is given as a SMILES string. Inconclusive results are not listed. The source made the active and inactive calls. How the source made its calls: active means hit-call score of the fitted dose curve at least 0.9, where 1 is the maximum; inconclusive means response in the unintended direction; inactive means score below 0.9.

The test system of the test is zebrafish Peroxisome Proliferator-activated Receptor alpha (PPARa), gene 563298. As to the kind of experiment: ATG_zfPPARa_EcoTox2: Attagene TRANS-FACTORIAL EcoTox-2 HepG2 Assay for zebrafish Peroxisome Proliferator-activated Receptor alpha (PPARa). The procedure: ATG_EcoTox2 is a cell-based, multiplexed assay created by modifying the existing Attagene TRANS-FACTORIAL system to include a panel of nuclear receptors from some or all the following species: human (Homo sapiens), african clawed frog (Xenopus laevis), rainbow trout (Oncorhynchus mykiss), japanese medaka (Oryzias latipes), and zebrafish (Danio rerio). The ECOTOX2-FACTORIAL format uses HepG2, a human liver cell line, with measurements taken at 24 hours after chemical dosing in a 24-well plate. ATG_zfPPARa_EcoTox2 is one of 29 assay components calculated in the ATG_EcoTox2 assay. It is designed to make measurements of mRNA induction, a form of inducible reporter, as detected with fluorescence intensity signals by Reverse transcription polymerase chain reaction (RT-PCR) and Capillary electrophoresis technology.The assay endpoint ATG_zfPPARa_EcoTox2 was analyzed in the positive analysis fitting direction relative to DMSO as the negative control and baseline of activity. Using a type of inducible reporter, measures of mRNA for gain-of-signal activity can be used to understand the reporter gene at the transcription factor-level as they relate to the gene PPARa. Furthermore, this assay endpoint can be referred to as a primary readout, because this assay has produced multiple assay endpoints where this one serves a reporter gene function. To generalize the intended target to other relatable targets, this assay endpoint is annotated to the nuclear receptor intended target family, where the subfamily is non-steroidal.
Human liver HepG2 cells are transiently transfected with multiple reporter transcription units (MRTUs) in 6-well plates using FuGene 6 reagent (Roche; 3 ml FuGene/1 mg DNA). The MRTU constructs are regulated by a cis-regulating element (promoter). Each RTU expresses a GAL4-UAS that regulates the transcription of a nearby target reporter gene sequence. A major difference between the CIS and TRANS system is that in CIS activities of endogenous TFs are measured, whereas the TRANS assay evaluates changes in activities of exogenous, chimeric NR-Gal4 proteins. […] At the end of 24 hour incubation, total RNA was isolated using TriZol reagent (Invitrogen). The isolated RNA is then reverse-transcribed using oligo(dT) primer and Mo-MLV reverse transcriptase (Invitrogen) with DNAse I (Ambion) treatment for 30 min. The one-tenth of the produced cDNA was amplified by PCR using Taq DNA polymerase (Invitrogen) and two reporter sequence-specific primers. The PCR products were fluorescently labeled by primer extension with 6-arboxyfluorescein (6-FAM) 5'-labeled reporter sequence-specific primer (2 min at 95 C, 20 s at 68 C and 10 min at 72 C) and these products were digested with 5U of HpaI (New England Biolabs) for 2h at 37 C. The fragments were purified using Qiaquick PCR columns (Qiagen), analyzed on an ABI 3130xL genetic analyzer (Applied Biosystems) with peak positions identified by using a set of X-rhodamine (ROX)-labeled MapMarker1000 molecular weight standards (BioVentures). The raw capillary electrophoresis data was processed using Attagraph software (Attagene).
With `CC(c1cc2ccccc2s1)N(O)C(N)=O` (configuration not stated), the compound was called inactive. As usually defined, the AC50 is the concentration giving half of the maximal activity seen. For the compound `CC(C)(Oc1ccc(C2CC2(Cl)Cl)cc1)C(=O)O` (configuration not stated), the half-maximal activity concentration (AC50) was 71.9 µM (active).

Regarding `CC(C)OC(=O)C(C)(C)Oc1ccc(C(=O)c2ccc(Cl)cc2)cc1`, the compound was called inactive. Regarding `Cc1cccc(Nc2cc(Cl)nc(SCC(=O)O)n2)c1C`, the AC50 was 8.62 µM (active). For the compound `C[C@@H]1C[C@H]2[C@@H]3CCC4=CC(=O)C=C[C@]4(C)[C@@]3(F)[C@@H](O)C[C@]2(C)[C@@]1(O)C(=O)COP(=O)(O)O`, the compound was called inactive.

For the compound `Cc1nc(-c2ccc(C(F)(F)F)cc2)sc1C(=O)NCc1ccc(OC(C)(C)C(=O)O)cc1`, the AC50 was 0.0769 µM (active). For `CC(C)(Oc1ccc(CCNC(=O)c2ccc(Cl)cc2)cc1)C(=O)O`, the half-maximal activity concentration (AC50) is 21.6 µM (active). Consider `C=C(c1ccc(C(=O)O)cc1)c1cc2c(cc1C)C(C)(C)CCC2(C)C`, for which the compound was called inactive. Consider `CN(CCOc1ccc(CC2SC(=O)NC2=O)cc1)c1ccccn1` (configuration not stated), for which the compound was called inactive. Still for that read-out and setting: then `CC(C)(Oc1ccc(Cl)cc1)C(=O)O`, with “inactive”. Take `Cc1ccc(C)c(OCCCC(C)(C)C(=O)O)c1`: the AC50 is 73.6 µM (active). Take `Cc1c(C)c2c(c(C)c1O)CCC(C)(COc1ccc(CC3SC(=O)NC3=O)cc1)O2` (configuration not stated): the compound was classed as inactive.
